Data as given in PubChem BioAssay AID1376 (SRMLSC, 2008).
Where “and” joins values, the source holds several entries; their conditions need not be identical. Equal entries are not always repeated. Among all 220,000 compounds or so, about 530 (0.24%) were called active. This is one part of a sample in which actives are shown more often than they occur. Results with a measured potency or affinity are listed apart. Values without a mark were called inactive. Cut-off read from the data, not from the text of the source: active = inhibition above about 13%; inconclusive = no clear call, values can overlap the other calls; inactive = below that.

target: Bifunctional protein GlmU (Mycobacterium tuberculosis (strain ATCC 25618 / H37Rv)) (UniProt P9WMN3); assay: inhibition of mycobacterial GlmU enzyme – biochemical, glucosamine-1-phosphate acetyltransferase (AID 1376);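 note: 0% = complete reaction with vehicle and 100% = reaction without substrate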; conditions: M. tuberculosis GlmU acetyltransferase enzyme assay; stronger effect = higher value;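 tested at 30 µM in the primary screen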
Sequence (P9WMN3 whole entry, looked up): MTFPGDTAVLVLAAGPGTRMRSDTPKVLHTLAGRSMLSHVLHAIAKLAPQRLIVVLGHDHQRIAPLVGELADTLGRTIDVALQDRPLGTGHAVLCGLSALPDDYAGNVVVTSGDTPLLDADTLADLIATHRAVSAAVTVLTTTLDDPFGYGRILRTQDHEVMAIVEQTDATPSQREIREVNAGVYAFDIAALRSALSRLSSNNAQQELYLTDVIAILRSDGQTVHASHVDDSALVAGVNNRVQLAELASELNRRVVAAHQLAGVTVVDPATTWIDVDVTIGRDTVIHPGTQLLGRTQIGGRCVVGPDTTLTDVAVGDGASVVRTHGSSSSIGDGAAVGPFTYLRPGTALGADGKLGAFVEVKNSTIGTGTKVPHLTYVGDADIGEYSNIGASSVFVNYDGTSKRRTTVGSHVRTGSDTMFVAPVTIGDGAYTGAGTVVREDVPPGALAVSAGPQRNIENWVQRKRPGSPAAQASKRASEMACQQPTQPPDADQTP

SMILES | inhibition
Cc1ccc(Oc2ccc(OCC(=O)OC3CCS(=O)(=O)C3)cc2)cc1 (stereo not drawn) | -1.4%
CC[N+](CC)(CC)CCCOC(=O)C(O)(c1ccccc1)C1CCCCC1 (stereo not drawn) | -1.3%
O=C(c1ccccc1)N1CCN=C1c1ccccc1 | 3.08%
Cc1cccc(-n2ncc3c(N(CCO)CCO)ncnc32)c1 | 2.36%
Cc1ccc(NS(=O)(=O)c2ccc(C3CCCCC3)cc2)cc1 | -5.89%
Cc1noc(NS(=O)(=O)c2ccc(N/C=C\C(=O)c3cccs3)cc2)c1C | 13.3% (active)
Cn1cnc([N+](=O)[O-])c1Oc1ccc2ccccc2c1 | -3.73%
Cc1cccc(CSc2nc3c(cc2C#N)CN(C)CC3)c1 | -4.03%
CCOc1ccccc1-c1c2cc(O)c(=O)cc-2oc2cc(O)c(O)cc12 | -3.1%
CCCOC(=O)CSc1nc(N)c(C#N)c(-c2ccco2)c1C#N | 2.41%
CN1C(=O)C(=Cc2ccc(Sc3ccccc3)o2)C(=O)N(C)C1=O | -2.7%
Cc1cccc(CSc2nnc(-c3ccccn3)n2N)c1 | 1.5%
CSc1ccc(C(=O)C2CCCN(Cc3cnc(SC)nc3)C2)cc1 (stereo not drawn) | -1.56%
Cn1cccc1CC(=O)N/N=C/c1cccc([N+](=O)[O-])c1 | -5.88%
O=C1NC(=O)N(Cc2ccc(F)cc2)C(=O)/C1=C\c1ccc([N+](=O)[O-])s1 | 6.15%
CCS(=O)(=O)c1ccc(O)c(NC(=O)/C=C/c2ccc(Cl)cc2)c1 | 0.22%
CCN(CC(=O)Nc1ccc(OC(F)F)cc1)C1CCCCC1 | 2.82%
COc1cc(/C=C(\C#N)c2nc3ccc(C)cc3[nH]2)c([N+](=O)[O-])cc1OC | 2.93%
CCOc1ccc(N2C(=O)C(Cl)=C(Nc3ccccc3O)C2=O)cc1 | 7.85%
CCC(=O)N/C(=N/c1nc(C)cc(C)n1)Nc1ccc(OC)cc1 | 7.87%
CCCCn1c(CNC(=O)C23CC4CC(CC(C4)C2)C3)nnc1SC(C)CC (stereo not drawn) | -3.15%
O=C(NCc1ccco1)c1cccc(-c2nnc(-c3ccccc3)o2)c1 | -0.42%
NS(=O)(=O)c1cccc(NC(=O)CSc2nc3ccccc3[nH]2)c1 | 4.49%
Cc1[nH]c(=O)[nH]c(=O)c1/C=N/NC(=O)[C@@H](NC(=O)OC(C)(C)C)C(C)C | -0.37%

SMILES | inhibition
O=C(c1cccc(F)c1)N1CCN(Cc2c[nH]c3ccccc23)CC1 | 15% (active)
NC(=O)c1ccccc1NC(=O)Nc1ccc(F)c(Cl)c1 | -5.33%
CC1=CC(C)(C)N2C(=O)C3(C(C#N)=C(N)OC4=C3C(=O)CCC4)c3c(C)c(C)cc1c32 (stereo not drawn) | 0.73%
COCCNC(=O)c1cc2c(=O)n3cccc(C)c3nc2n1C | 3.57%
Cc1nn(-c2ccccc2)c(Cl)c1/C=N/Nc1ccc(Cl)c(C(=O)O)c1 | -0.65%
Cc1cc(C)n2nc(SCCC(=O)NCCc3ccccc3)nc2n1 | -3.62%
CSc1cccc(NC(=O)C2CCCN2S(=O)(=O)c2ccc(Br)s2)c1 (stereo not drawn) | 7.56%
O=[N+]([O-])c1cc(Cl)cc(/C=N/Nc2nc3ccccc3s2)c1O | 0.98%
CC1(C(=O)OCC(=O)Nc2ccc(C(N)=O)cc2)CC1(Cl)Cl (stereo not drawn) | -0.58%
O=C(c1ccccc1)c1ccccc1C(=O)N1CCOCC1 | -1.73%
O=C(Nc1ccncc1)C1CCCN(S(=O)(=O)c2cccc3cccnc23)C1 (stereo not drawn) | -3.59%
CC(C)(C)N1CC(C(=O)O)CC1=O (stereo not drawn) | 6.47%
O=C(COC(=O)c1cccs1)NCC1CCCCC1 | -4.05%
Cc1c(N=Nc2c(-c3ccc([N+](=O)[O-])cc3)[nH]n(C(N)=S)c2=O)cccc1[N+](=O)[O-] | 14.5% (active)
CCOc1ccc(N2C(=O)CS/C2=C(\C(Cl)=C(Cl)Cl)[N+](=O)[O-])cc1 | 7.22%
Cc1oc(C(C)(C)C)cc1C(=O)N1CCN(C(c2ccccc2)c2ccccc2)CC1 | -0.86%
CCOC(=O)c1sc(Nc2ccccc2Cl)nc1C | 1.72%
COc1ccc(NC(=O)c2cc3nc(-c4ccccc4)cc(-c4ccccc4)n3n2)c(OC)c1 | 20.8% (active)
COc1cc(/C=N/NC(=O)c2cccnc2)ccc1OS(=O)(=O)c1cc(C)ccc1C | -3.66%
COc1cc(-c2ccc(Nc3ccccc3C(=O)O)c(OC)c2)ccc1Nc1ccccc1C(=O)O | 27.4% (active)
COc1cc(N=c2ssnc2Cl)cc(OC)c1 | 12.8%
O=Cc1s/c(=N\S(=O)(=O)c2ccccc2)n(CCCCl)c1Cl | 14% (active)
CC(=O)c1ccc(C)cc1OC(=O)c1cccc(F)c1 | 3.37%
C/C(=N\N1CCN(C)CC1)c1ccc(Cl)c(Cl)c1 | -1.93%

SMILES | inhibition
N/N=C1\CCCc2c1[nH]c1ccc([N+](=O)[O-])cc21 | 0.8%
Nc1ncnc2c1ncn2[C@@H]1O[C@H](CO)[C@@H](O)[C@H]1O | -4.56%
Nc1n[nH]c(C2CCCCC2)n1 | -2.96%
CC12CCC(C(=O)NNc3ccccc3)(OC1=O)C2(C)C (stereo not drawn) | -5.23%
Cc1ccc(NC(=O)CS(=O)CC(=O)NC2CCN(Cc3ccccc3)CC2)c(C)c1 (stereo not drawn) | 5.17%
CCSC1=NCCN1C(=O)c1c(-c2ccccc2Cl)noc1C | 4.4%
CC(CO)Nc1nc(SCc2ccccc2)nc2sc3c(c12)CCC3 (stereo not drawn) | -17.2%
Cc1ccnc(SCc2cn3c(C)cc(C)nc3n2)n1 | -0.65%
C=CCOc1c2ccc(C(=O)NCc3ccc(C)cc3)cc2nn1C | 1.15%
CCOc1ccccc1NC=C1C(=O)OC2(CCCCC2)OC1=O | -1.31%
Cc1ccc(-n2c(C)nc3c(cnn3-c3ccc(C)c(C)c3)c2=O)cc1C | 6.8%
CCOC(=O)c1ccc(NC2c3ccccc3C(=O)N2c2cccnc2)cc1 (stereo not drawn) | 1.04%
CCOC(=O)c1ccc(N2N=C(C)/C(=C/C=C/c3ccco3)C2=O)cc1 | 3.89%
Cc1cc(C)n(-c2nc(C)nc(NCc3ccccc3)n2)n1 | -4.13%
Cc1cc(C)c2c(=O)n(CC(=O)NC3CCCC3)sc2n1 | 15% (active)
Cc1ccc(C)n1-c1cccc(C(=O)O)c1 | 23.5% (active)
O=C(Nc1cccc([N+](=O)[O-])c1)c1ccccc1 | -2.61%
Cc1nc2c(c(=O)[nH]1)C(c1ccccc1Cl)c1c(c3ccccc3oc1=O)O2 (stereo not drawn) | 2.13%
CC(C)Oc1ccc(C(=O)Nc2ccc(N3CCCC3)cc2)cc1 | 2.23%
CCN(CC)S(=O)(=O)c1ccc(N2CCOCC2)c(NC(=S)NC(=O)c2ccco2)c1 | 14.6% (active)
Cc1cc(C)c(C(=O)COC(=O)c2cc([N+](=O)[O-])ccc2NCCO)cc1C | 0.91%
Cc1ccc(N(CC(=O)NCCSCc2ccco2)S(=O)(=O)c2ccc(C)cc2)cc1 | -1.27%
O=C(CN(Cc1ccccc1)C(=O)c1cc2c(s1)CCC2)NCc1cccs1 | 14.9% (active)
Cc1cc2nc(-c3ccc(SCc4ccc(C(=O)O)cc4)nc3)[nH]c2cc1C | 13.2% (active)

SMILES | inhibition
O=C1NC(=S)S/C1=C\c1coc2ccccc2c1=O | 5.72%
O=C(Nc1ccc(F)cc1)c1ccc2nsnc2c1 | -5.81%
Cc1ccc2c(c1)C1C=CCC1C(C(=O)O)N2 (stereo not drawn) | 28% (active)
COC(=O)Cc1ccc(NC(=S)NCCCO)cc1 | 13.5% (active)
Oc1ccc(N=Nc2ccc(Br)cc2)c(O)c1 | 7.96%
CCn1c2ccccc2c2cc(/C=N/n3c(-c4cc(C)[nH]n4)n[nH]c3=S)ccc21 | 2.92%
O=S(=O)(Nc1nc(CN2CCOCC2)nc2sc3c(c12)CCCC3)c1cc(F)ccc1F | 2.36% and -0.91%
Cc1ccc2c(c1C)NC(C(=O)O)C1CC=CC21 (stereo not drawn) | 13.2% (active)
c1ccc2oc(NC3=NCN(C4CCCCC4)CN3)nc2c1 | 0.06%
COc1cccc(C2/C(=C(\O)c3ccc4c(c3)OCO4)C(=O)C(=O)N2CCN(C)C)c1OC (stereo not drawn) | 1.43%
CCN(c1ccccc1)S(=O)(=O)c1ccc(OC)c(NC(=O)CN(C)C)c1 | -3.46%
CCOC(=O)c1nc2sc3c(c2c(=O)[nH]1)CCCC3 | 4.84% and 1.97%
O=c1oc2ccccc2c2oc3cc(O)c(O)cc3c12 | 2.91%
O=C(Nc1cccc2ccccc12)C1CCN(C(=O)Cc2ccccc2)CC1 | 0.74%
CN(c1ccccc1)S(=O)(=O)c1ccc(NC(=S)Nc2ccccc2)cc1 | 18.1% (active)
CCCCOC(=O)CSc1nc2ccccc2o1 | 6.41%
Cc1ccc(-n2c(Cc3ccccc3)nnc2SCC(=O)NNC(=O)Cc2ccccc2)cc1 | 2.04%
COc1ccc(/C=N/NC(=O)CCC(=O)Nc2ccccc2)cc1OC | -0.28%
Cc1ccccc1-c1cc(=O)c2c(O)cccc2o1 | -2.72%
O=C(Cn1nc(-c2ccccc2)c2ccccc2c1=O)Nc1cccc(O)c1 | 3.9%
COc1ccc(OC)c(C(c2c(O)c3ccccc3oc2=O)c2c(C)n(C)n(-c3ccccc3)c2=O)c1 (stereo not drawn) | 13.2% (active)
